# LGR2 inh: inhibitors of bursicon-induced LGR2 CRE-luciferase signal, primary screen, cell-based, HEK293, CRE-luciferase reporter, bursicon stimulation; Drosophila bursicon receptor LGR2 (rickets); bursicon-stimulated, 4 h; inhibition, % at 9.99 µM; hit rate 0.35% among 380,000;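 active means drop in luminescence signal, shown as inhibition above about 50% in the replicate tests, limit read from the data, passing the limit was not always enough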;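 further: agonist challenge used bursicon conditioned medium at about half maximal strength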
# TWEAK-Fn14 inh: inhibitors of TWEAK-Fn14 signaling, primary screen, luciferase reporter cells, uHTS. TWEAK-stimulated Fn14 reporter cells, luciferase luminescence, 8 h. inhibition, % at 10 µM. hit rate 2% among 360,000; in the data active means inhibition above about 50%
# HSP90 refold inh: HSP90 inhibitors, primary screen, cell lysate, luminescence. Heat shock protein HSP 90 (rabbit reticulocyte lysate; luciferase refolding). Rabbit reticulocyte lysate, luciferase refolding luminescence, 3 h. inhibition, % at 5.6 µM. hit rate 0.91% among 290,000;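 active means inhibition above the screen-wide mean plus 3 SD, computed separately per campaign, cut at about 16% in these data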;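 further: 0% = DMSO wells and 100% = 60 µM geldanamycin wells; inhibitors lower the luminescence because luciferase stays unfolded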
# TROY signal inh: inhibitors of TROY-driven NF-kB signaling, primary screen, Q293 LMP1-TROYcd cells, NF-kB luciferase, uHTS; Q293 LMP1-TROYcd NF-kB luciferase reporter, 4 h; AID 1347056, 2019; inhibition, % at 10 µM; hit rate 0.98% among 360,000;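 active means compounds whose plate-normalised and pattern-corrected inhibition of the luciferase reporter signal at the single screening dose is 50% or more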
# * marks the source's active call; other numbers are inactive results; / = no result given. Hits are enriched below; roughly 2.2% of the tested compounds scored in any of these assays.
SMILES,LGR2 inh,TWEAK-Fn14 inh,HSP90 refold inh,TROY signal inh
COC(=O)c1ccc(-n2ccnc2)cc1,5,-2,-2,20
CCOC(=O)c1sc(NC(=O)c2ccc(OC(C)=O)cc2)nc1C,/,-10,6,-29
COc1ccc2nc(SCC(=O)Nc3ccc4c(c3)OCCO4)[nH]c2c1,-8,89*,12,69*
O=C(Nc1ccc(F)cc1)Nc1nnc(-c2ccncc2)s1,10,44,3,14
COc1cccc(CNc2ccc3c(c2)CCC3)c1,/,51*,6,44
Cc1ccc(S(=O)(=O)N2C[C@@H](O)COC[C@H]3O[C@H](CC(=O)N[C@H]4CCN(Cc5ccccc5)C4)CC[C@@H]32)cc1,14,/,/,/
O=C(Cc1cccnc1)N[C@@H]1CC[C@@H](CCn2cc(-c3ccccc3F)nn2)O[C@H]1CO,0,/,/,/
Cc1[nH]nc2c1C(c1cc(Br)cs1)C(C#N)=C(N)O2 (stereo unspecified),14,61*,-3,5
CCS(=O)(=O)N1CCCCN2[C@H](CO)[C@H](c3ccc(-c4cccc(C#N)c4)cc3)[C@H]2C1,-17,/,/,/
Cc1nc2ccccn2c1C(=O)/C=C/c1ccc(F)cc1,/,41,-2,7
O=C(N/C(=C\c1ccc([N+](=O)[O-])cc1)C(=O)N1CCCCC1)c1ccccc1,22,0,1,11
Cc1cc(=O)n(-c2ccc(C(=O)O)cc2)[nH]1,8,-3,3,-5
O=C(Nc1nc2ccccc2[nH]1)c1cccc(Br)c1,-113,31,12,-32
C[C@H](CO)N1C[C@H](C)[C@H](CN(C)Cc2ccc(C(F)(F)F)cc2)Oc2c(NC(=O)NC3CCCCC3)cccc2C1=O,-2,/,/,/
Cc1ccccc1-c1ccc(=O)n(CC(=O)Nc2ccc(C(=O)N3CCCC3)cc2)n1,/,1,-1,9
C[C@@H](NC(=O)c1coc(=O)c(Br)c1)c1ccccc1,/,87*,2,9
C[C@@H]1CN([C@H](C)CO)C(=O)c2cc(C#CC3CCCC3)cnc2O[C@@H]1CN(C)C(=O)Nc1ccccc1,-15,/,/,/
O=C(C[C@H]1CC[C@@H]2[C@H](COC[C@H](O)CN2Cc2cc(F)ccc2F)O1)N[C@@H]1CCN(Cc2ccccc2)C1,-2,/,/,/
C=CCNc1nc(-c2sc(NC(=O)C(C)(C)C)nc2C)c(-n2cc(-c3ccccc3)nn2)s1,36,58*,/,16
CC(=O)Nc1cccc(-c2nc3ccccc3o2)c1,-11,-10,-2,-35
O=C(COc1ccc(Cl)cc1)Nc1nc(-c2ccc(S(=O)(=O)N3CCOCC3)cc2)cs1,/,71*,0,47
O=C(CCN1C(=O)c2ccccc2S1(=O)=O)Nc1ccc2c(c1)OCCO2,-20,13,-1,-39
COc1ccc(NC(=O)c2oc3ccccc3c2NC(=O)c2ccco2)cc1,-7,55*,-1,7
Cc1occc1-c1nc(-c2ccccn2)no1,/,62*,12,3
O=C(Nc1cc(S(=O)(=O)N2CCOCC2)ccc1Cl)c1cc([N+](=O)[O-])ccc1Cl,/,77*,/,5
SMILES,LGR2 inh,TWEAK-Fn14 inh,HSP90 refold inh,TROY signal inh
COCC#Cc1cnc2c(c1)C(=O)N([C@@H](C)CO)C[C@H](C)[C@@H](CN(C)S(=O)(=O)c1ccccc1)O2,10,/,/,/
CC(C)(C)c1ccc(NC(=O)N2CCN(c3ccc([N+](=O)[O-])cn3)CC2)cc1,6,59*,2,28
O=C1c2ccccc2NC(c2cnc3ccccc3n2)N1O (stereo unspecified),/,74*,-2,26
O=C(NCCCn1ccnc1)C1CCN(S(=O)(=O)c2ccc(F)cc2)CC1,-3,86*,0,-7
O=C(Nc1ccc2nc(-c3ccco3)c(-c3ccco3)nc2c1)NC1CC1,/,73*,9,4
COc1cccc(CN(C)C(=O)c2cc(COc3ccc4ncccc4c3)on2)c1,17,59*,3,41
COc1cccc(/C=c2\s/c(=C\C(=O)C(C)(C)C)[nH]c2=O)c1,0,56*,-5,15
COc1ccc(NC(C)=O)cc1S(=O)(=O)Nc1ccc2c(c1)OCCO2,4,57*,-2,53*
COc1ccc(NC(=O)c2ccc3c(c2)NC(=O)CS3)cc1,14,-2,/,-27
CCn1c(SCC(=O)Nc2nc(-c3ccc(C)cc3)cs2)nnc1-c1ccccc1,/,31,1,41
CCOc1ccc(/C=C/c2c([N+](=O)[O-])c(=O)n(C)c(=O)n2C)cc1,18,21,6,10
COc1ccc2c3c(n(C)c2c1)[C@H](CO)NCC31CCN(S(=O)(=O)c2cccc(F)c2)CC1,-10,/,/,/
COc1ccc(CN(C)C[C@H]2OCCCC[C@H](C)Oc3ccc(NC(=O)NC4CCCCC4)cc3C(=O)N([C@H](C)CO)C[C@@H]2C)cc1,-9,/,/,/
COc1cccc(CN2CCC2(C)C(=O)Nc2cccc(NS(C)(=O)=O)c2)c1OC (stereo unspecified),10,67*,/,6
O=c1c(O)c(-c2ccc(O)cc2)oc2cc(O)cc(O)c12,-52,35,/,-21
Cc1ccnc(NC(=O)c2cc3ccccc3o2)c1,77*,91*,/,60*
CCC(=O)c1ccc(OCC(=O)Nc2cccc(S(=O)(=O)N3CCCCCC3)c2)cc1,10,54*,/,31
C[C@@H]1CN([C@H](C)CO)C(=O)c2cccc(NC(=O)Nc3ccc(C(F)(F)F)cc3)c2O[C@@H]1CN(C)C(=O)Nc1ccc(F)cc1,16,/,/,/
C[C@H](NC(=O)c1[nH]cnc1C(=O)Nc1ccc(CNC(=O)OC(C)(C)C)cc1)C(=O)OCc1ccccc1,0,52*,/,74*
CN1C(=O)c2cc(NC(=O)C3CCCC3)ccc2OC[C@@H]2O[C@@H](CC(=O)O)CC[C@H]21,-9,/,/,/
COc1ccc(NC(=S)NNc2ccc(S(=O)(=O)Nc3ccccc3C(=O)O)cc2[N+](=O)[O-])cc1,8,9,20*,28
CC1=C(C(=O)OCc2ccc3c(c2)OCO3)C(c2ccc(O)c([N+](=O)[O-])c2)NC(=O)N1 (stereo unspecified),-2,71*,0,44
CN1C(=O)C(CCC(N)=O)NC1=S (stereo unspecified),/,17,1,-3
COc1cc(/C=N\Nc2nc3ccccc3[nH]2)cc(OC)c1OC,/,62*,2,51*
O=C(C1=C[C@@H](c2ccc(C(F)(F)F)cc2)C[C@@H](OCc2ccc(CO)cc2)O1)N1CCN(Cc2ccc3c(c2)OCO3)CC1,-8,36,7,-2
Fc1ccc2[nH]c3c(N4CCN(c5ccccc5)CC4)ncnc3c2c1,/,102*,-3,76*
O=C(N/N=C/c1ccc[nH]1)c1ccc(COc2cccc3cccnc23)cc1,22,85*,0,48
c1ccc(CNc2nc3ccccc3n3cnnc23)nc1,-14,3,-4,-36
